From PubChem BioAssay (Tox21)
Records with an inconclusive call do not appear. A call without a number means that no potency is given here. A number with no mark means an inactive call. Active and inactive are the calls of the source. The call rests on the fitted dose curve; in most records, active means well fitted curve in the direction sought with a large enough effect in the repeat runs; inconclusive means weak or mixed curves; inactive means no such curve, though single readings can be large; an effect the other way counts as inactive or inconclusive.

Tests used:
[1] = A CellTox Green Cytotoxicity Assay to monitor cytotoxicity in HEK293 cells - 40 hour (AID 1224871); further: nearly all actives have a fitted effect of over 45% in size; further: potency means the concentration at half of the fitted maximal effect
Summary of the method: (§1)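 Dead-cell fluorescence measured kinetically: asymmetric cyanine dye, HEK293, 600 cells/well, 5 h settle, 23 nL cpd/DMSO, 37 C, reads 0–40 h every 8 h.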

[2] = qHTS RealTime-Glo MT Cell Viability Assay in HEK293 cells - 16 hour (AID 1224872); further: nearly all actives have a fitted effect of over 50% in size; further: potency means the concentration at half of the fitted maximal effect
Summary of the method: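 Nonlytic real-time viability readout: viable cells convert prosubstrate to NanoLuc substrate, giving luminescence proportional to live cell number. HEK293, 600 cells/well, compound added after 5 h, continuous culture at 37 C.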

[3] = qHTS RealTime-Glo MT Cell Viability Assay in HepG2 cells - 8 hour (AID 1224873); further: nearly all actives have a fitted effect of over 55% in size
Summary of the method: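 Real-time viability: cells seeded at 600 per well together with NanoLuc and cell-permeant prosubstrate, compounds added after 5 h incubation. Luminescence tracked at 0, 8, 16, 24, 32 and 40 h of exposure.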

[4] = A CellTox Green Cytotoxicity Assay to monitor cytotoxicity in HEK293 cells - 24 hour (AID 1224875); further: nearly all actives have a fitted effect of over 45% in size; further: potency means the concentration at half of the fitted maximal effect
Summary of the method: as §1

[5] = A CellTox Green Cytotoxicity Assay to monitor cytotoxicity in HepG2 cells - 16 hour (AID 1224876); further: nearly all actives have a fitted effect of over 45% in size
Summary of the method: (§2)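 First, HepG2 cells (600/well) mixed with reagent were plated; second, after 5 h at 37 C they received compounds via pintool; third, fluorescence was measured at 0 h through 40 h at 8 h intervals.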

[6] = qHTS RealTime-Glo MT Cell Viability Assay in HepG2 cells - 32 hour (AID 1224877); further: nearly all actives have a fitted effect of over 55% in size
Summary of the method: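 Luminescence read-out: viable HepG2 cells reduce a prosubstrate to a NanoLuc substrate, giving a signal proportional to live cell number. Reads taken at 0, 8, 16, 24, 32 and 40 h of compound exposure at 37 C.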

[7] = A CellTox Green Cytotoxicity Assay to monitor cytotoxicity in HepG2 cells - 24 hour (AID 1224878); further: nearly all actives have a fitted effect of over 45% in size; further: potency means the concentration at half of the fitted maximal effect
Summary of the method: as §2

[8] = qHTS RealTime-Glo MT Cell Viability Assay in HEK293 cells - 0 hour (AID 1224880)
Summary of the method: (§3)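 600 HEK293 cells per well, dispensed already mixed with RealTime-Glo MT reagents. Compound dosing came 5 h later. The same wells were read for luminescence at 0, 8, 16, 24, 32 and 40 h of exposure at 37 C.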

[9] = A CellTox Green Cytotoxicity Assay to monitor cytotoxicity in HepG2 cells - 40 hour (AID 1224879); further: nearly all actives have a fitted effect of over 40% in size
Summary of the method: as §2

[10] = qHTS RealTime-Glo MT Cell Viability Assay in HEK293 cells - 40 hour (AID 1224874); conditions: RealTime-Glo luminescence; max response: hits give low values; further: nearly all actives have a fitted effect of over 50% in size; further: potency means the concentration at half of the fitted maximal effect
Summary of the method: as §3

SMILES | Potency [1] | Potency [2] | Potency [3] | Potency [4] | Potency [5] | Potency [6] | Potency [7] | outcome [8] | Potency [9] | Potency [10] | max response [10]
O=C1OC(CCN2CCCCC2)OC1(c1ccccc1)c1ccccc1 (centres undefined) | inactive | inactive | inactive | inactive | inactive | inactive | inactive | inactive | – | – | –
CC(C)(C)C(=O)C(Oc1ccc(Cl)cc1)n1cncn1 (centres undefined) | inactive | inactive | inactive | inactive | inactive | inactive | inactive | inactive | inactive | – | –
CCC(=O)C(CCN(C)C)(c1ccccc1)c1ccccc1 | inactive | inactive | inactive | inactive | inactive | inactive | inactive | inactive | inactive | – | –
Nc1ccccc1Cl | inactive | inactive | inactive | inactive | inactive | inactive | inactive | inactive | inactive | – | –
COc1cccc2c1cc([N+](=O)[O-])c1c(C(=O)O)cc3c(c12)OCO3 | inactive | 12.3 µM (active) | inactive | inactive | inactive | – | 21.9 µM (active) | – | – | 2.19 µM (active) | –
CCCCOC(=O)c1ccccc1C(=O)O | inactive | inactive | inactive | inactive | inactive | inactive | inactive | inactive | inactive | – | –
COC(=O)C1=CCCN(C)C1 | inactive | inactive | inactive | inactive | – | inactive | inactive | inactive | – | – | 3.81%
CNC(=O)Oc1ccc(N(C)C)c(C)c1 | inactive | inactive | inactive | inactive | inactive | inactive | inactive | inactive | inactive | – | –
CC(Oc1ccc(Oc2ncc(C(F)(F)F)cc2Cl)cc1)C(=O)O (centres undefined) | inactive | inactive | inactive | inactive | inactive | inactive | inactive | inactive | – | – | –
CCOc1nc(C(Cl)(Cl)Cl)ns1 | inactive | inactive | inactive | inactive | inactive | inactive | inactive | inactive | – | – | –
O=C1OC(c2ccc(O)c(S(=O)(=O)O)c2)(c2ccc(O)c(S(=O)(=O)O)c2)c2c(Br)c(Br)c(Br)c(Br)c21 | inactive | inactive | inactive | inactive | inactive | inactive | inactive | inactive | inactive | – | –
CCOC(=O)NC(=S)Nc1ccccc1NC(=S)NC(=O)OCC | inactive | inactive | inactive | inactive | inactive | inactive | inactive | inactive | – | – | –
CC1(C)COP(Oc2ccccc2)OC1 | inactive | inactive | inactive | inactive | inactive | inactive | inactive | inactive | inactive | – | –
NC(=O)O | inactive | inactive | inactive | inactive | inactive | inactive | inactive | inactive | inactive | – | –
COc1ccc(C(=O)N2CCCC2=O)cc1 | inactive | inactive | inactive | inactive | – | inactive | – | inactive | – | – | –
CCC(C)(C)c1cc(-n2nc3ccccc3n2)c(O)c(C(C)(C)CC)c1 | inactive | 24.9 µM (active) | inactive | inactive | inactive | inactive | inactive | inactive | inactive | – | –
C1CCC(C2CCCCC2)CC1 | inactive | inactive | inactive | inactive | inactive | inactive | inactive | inactive | inactive | – | –
c1ccc(N2CCNCC2)cc1 | inactive | inactive | inactive | inactive | inactive | inactive | inactive | inactive | – | – | –
CCC/C(=N\OCC)C1=C(O)CC(CC(C)SCC)CC1=O (centres undefined) | inactive | inactive | inactive | inactive | inactive | inactive | inactive | inactive | inactive | – | –
CC(C)CC(N(C)C)C1(c2ccc(Cl)cc2)CCC1 (centres undefined) | 23.9 µM (active) | inactive | inactive | 23.9 µM (active) | – | inactive | – | inactive | – | – | -6.91%
ClC(Br)Br | inactive | inactive | inactive | inactive | inactive | inactive | inactive | inactive | inactive | – | –
C(CCOCC1CO1)COCC1CO1 (centres undefined) | inactive | inactive | inactive | inactive | inactive | inactive | inactive | inactive | inactive | – | –
C[C@]1(O)CC[C@H]2[C@@H]3CCC4=CC(=O)CC[C@]4(C)[C@@]3(F)[C@@H](O)C[C@@]21C | inactive | inactive | inactive | – | inactive | inactive | inactive | – | inactive | – | –
CC(=O)C(Cl)Cl | inactive | inactive | inactive | inactive | inactive | inactive | inactive | inactive | – | – | –
CCOP(=S)(OCC)Oc1ncn(-c2ccccc2)n1 | inactive | inactive | inactive | inactive | inactive | inactive | inactive | inactive | inactive | – | –
